Only some compounds are listed: those with a hit (about 0.97% of all), similar ones and a draw of the others.
S1P3 antagonist: S1P3 receptor antagonists, primary screen, cell-based | AID 485, 2006 | 0.27% of 170,000 active | CHO S1P3 NFAT-BLA reporter, FRET fluorescence, antagonist mode | Sphingosine 1-phosphate receptor 3 (Homo sapiens), Q99500 | inhibition, % at 4.98 µM;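 active = inhibition above the plate cutoff, the mean inhibition of test wells on that plate plus 3 SD, cut at about 28% in these data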;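 also: cells challenged with S1P at its EC80 of 0.8 µM; blue over green emission ratio from cleaved BLA substrate after 4 h stimulation; 0% = S1P-stimulated wells and 100% = unstimulated DMSO-only wells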
S1P4 antagonist: S1P4 receptor antagonists, primary screen, cell-based; 0.26% of 220,000 active; Sphingosine 1-phosphate receptor 4 (Homo sapiens), O95977; S1P4-expressing cells, antagonist mode, reporter read-out; inhibition, % at 4.98 µM; in the data active = inhibition above about 29%;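 also: 0% = wells stimulated with agonist and 100% = vehicle wells without agonist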
Target sequence (O95977 whole entry, looked up): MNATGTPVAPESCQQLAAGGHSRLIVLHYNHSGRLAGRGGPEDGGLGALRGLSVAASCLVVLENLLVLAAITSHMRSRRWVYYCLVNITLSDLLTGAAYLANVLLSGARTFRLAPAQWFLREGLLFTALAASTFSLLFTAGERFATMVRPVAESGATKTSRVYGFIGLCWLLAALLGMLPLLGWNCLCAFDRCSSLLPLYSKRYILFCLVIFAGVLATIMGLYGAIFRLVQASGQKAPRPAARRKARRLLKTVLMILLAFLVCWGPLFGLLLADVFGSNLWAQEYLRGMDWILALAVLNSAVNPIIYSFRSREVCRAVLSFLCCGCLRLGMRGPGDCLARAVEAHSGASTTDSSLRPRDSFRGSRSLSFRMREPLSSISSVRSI
Hsp70 activator: Hsp70 transcriptional activators, primary screen, cell-based, HeLa, Hsp70 promoter luciferase, luminescence, 10 µM | 0.04% of 200,000 active | AID 1203, 2008 | activation, % at 10 µM | HeLa Hsp70 promoter luciferase reporter; scaled: vehicle 0, proteasome-inhibitor control 100%;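 active = activation above the mean across all tested compounds plus 3 SD, cutoff set per campaign, cut at about 5.5% in these data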;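 also: 100% = MG132 at 30 µM as the positive control and 0% = DMSO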
S1P4 ag: S1P4 receptor agonists, primary screen, cell-based; Sphingosine 1-phosphate receptor 4 (Homo sapiens), O95977; S1P4-expressing cell line, agonist reporter assay; activation, % at 4.98 µM; 0.35% of 220,000 active; AID 1509, 2009; in the data active = activation above about 11%;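 also: 0% = DMSO vehicle and 100% = reference agonist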
AI-2 QS mod: Vibrio harveyi AI-2 quorum sensing modulators, primary screen, JMH597 strain, luminescence/OD600 ratio; activity change, % at 7.5 µM; 0.4% of 300,000 active; Vibrio harveyi JMH597 AI-2 luminescence/OD600 ratio, 9 h; active compounds read low; strain lacks LuxN and CqsS sensors; 0 = neutral-control median; in the data active = activity change below about -75%, passing the limit was not always enough;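 also: luminescence divided by OD600 gain over 9 h not by final OD600 alone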
S1P4 agonist cf: S1P4 receptor agonists, retest, confirmation, cell-based, high throughput; S1P4 agonist cell-based reporter assay; activation, % at 4.98 µM; 7% of 740 active; shares compounds with S1P4 ag; AID 1523, 2009; in the data active = activation above about 12%;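 also: 0% = vehicle and 100% = full reference agonist response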
S1P1 ag: S1P1 receptor agonists, human, counter-screen for S1P4 agonist project, cell-based. S1P1 agonist cell-based assay, activation. shares compounds with S1P4 ag. activation, % at 4.98 µM. 4% of 740 active. AID 1563, 2009; in the data active = activation above about 21%;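 also: 0% = vehicle wells and 100% = reference agonist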
* marks the source's active call; other numbers are inactive results; u = inconclusive; x = not tested or not shown.

SMILES	S1P3 antagonist	S1P4 antagonist	Hsp70 activator	S1P4 ag	AI-2 QS mod	S1P4 agonist cf	S1P1 ag
Cc1ccc(CCC(=O)Nc2ccc(CC(=O)O)cc2)o1	x	x	x	x	12.4	x	x
O=c1oc2c(-c3ccc([N+](=O)[O-])cc3)cc(O)cc2s1	-9.9	-11.7	x	3.6	-0.7	x	x
COc1cccc(-c2nc(CS(=O)(=O)CC(=O)Nc3cc(F)ccc3F)c(C)o2)c1	x	x	x	x	9.7	x	x
CC(C)N1CCN(Cc2cccs2)CC1CCO (stereo not drawn)	-15.6	7.8	-0.1	63.9*	2.7	-1.6	4.0
CNc1cc(C)c(C#N)c2nc3ccccc3n12	x	x	x	x	10.2	x	x
O=C(CSc1nc2ncc(Br)cc2[nH]1)Nc1ccc2c(c1)OCO2	-14.8	-1.1	-0.5	28.9*	12.4	-1.1	-0.4
COC(=O)Cn1cnc2c(cnn2-c2ccc(C)cc2)c1=O	x	x	x	x	21.0	x	x
CN(C)c1ccc(CNc2ccc3c(c2)ncn3C)cc1	x	-0.8	0.6	3.0	11.5	x	x
Cc1cc(C)c(NC(=O)CSc2nc3ncc(Br)cc3[nH]2)c(C)c1	x	x	x	x	17.5	x	x
COC(=O)c1c(-n2c(C)cc(C=O)c2C)sc2c1CCCC2	x	1.8	-0.5	12.0*	32.6	14.8*	-2.7
Nc1nonc1-c1nc2ccccc2n1CC(=O)Nc1ccccc1	1.6	-17.7	x	1.5	13.9	x	x
Nc1nonc1NC(=O)CSc1ncccc1C(=O)O	-27.7	1.0	-0.3	44.8*	18.1	-2.1	-1.2
COc1ccc2occ(C(=O)c3cccs3)c2c1	x	-8.5	0.4	165.8*	0.0	-0.7	3.0
Cc1ccc(CNC(=O)C2CC(c3ccc([N+](=O)[O-])cc3)=NO2)cc1 (stereo not drawn)	x	-7.3	0.0	25.4*	-15.2	-0.9	-6.5
O=C(Cc1ccc(F)cc1)Nc1ccc(S(=O)(=O)N2CCCC2)cc1	x	x	x	x	-47.3	x	x
O=C(Nc1ccc(Cl)cn1)c1ccc([N+](=O)[O-])o1	-20.3	24.7	-0.1	48.8*	u	-3.9	-16.5
COc1ccc(NC(=O)CNC(=O)c2ccc([N+](=O)[O-])cc2)cc1	-13.8	1.6	0.0	0.4	34.1	x	x
Cc1ccsc1/C=N\NC(=O)Cn1nnc2ccccc21	5.9	-9.2	0.0	28.0*	-33.6	-2.0	-6.0
Cn1c(CNc2ccc(F)cc2)nnc1SCC(=O)NNC(=O)Cc1ccccc1	-8.6	4.8	-0.3	15.7*	7.3	-1.9	0.0
CN(C)S(=O)(=O)c1ccc(NC(=O)CCNC(=O)c2ccco2)cc1	x	x	x	x	10.6	x	x
O=c1oc(-c2ccc(F)cc2)nc2ccsc12	x	-1.7	-0.5	-2.8	10.2	x	x
COc1ccc(NC(=O)Cn2cccc2)c(OC)c1	8.8	-10.5	-0.1	34.6*	15.0	-2.0	0.4
CCn1cc(CNC(=O)/C=C/c2cnn(C)c2)c(C)n1	-28.6	-13.5	-0.4	35.6*	9.0	-2.7	1.0
CCC(C)NCCCOc1ccc([N+](=O)[O-])cc1 (stereo not drawn)	5.3	8.1	-0.3	57.8*	16.6	-1.6	-8.4
OCC(O)C1OC(Nc2ccc(Cl)cc2)C(O)C1O (stereo not drawn)	0.0	22.6	x	71.5*	18.9	-0.9	10.5
SMILES	S1P3 antagonist	S1P4 antagonist	Hsp70 activator	S1P4 ag	AI-2 QS mod	S1P4 agonist cf	S1P1 ag
O=C(NCc1ccncc1)C(=O)NCC1OCCN1S(=O)(=O)c1cc(F)ccc1F (stereo not drawn)	x	x	x	x	3.0	x	x
CC1=CC(C)(C)[N+](C)=CN1c1ccccc1	-6.8	-7.5	-0.1	32.7*	9.0	-1.5	4.1
O=C(NC(=S)Nc1cccc(O)c1)c1ccco1	-4.1	-5.9	x	-0.5	25.9	x	x
CC(C)C[C@H](NC(=O)c1nc[nH]c1C(=O)NCc1ccccc1)C(=O)OCc1ccccc1	-11.1	-21.0	-0.2	20.5*	20.1	25.9*	0.0
CC1CN(C(=O)COC(=O)c2ccc(S(=O)(=O)N(C)C)cc2)CC(C)O1 (stereo not drawn)	x	x	x	x	1.1	x	x
COC(=O)Cc1cc(C)cc2c(=O)cc(-c3ccoc3)oc12	x	x	x	x	9.8	x	x
Cc1onc(C(=O)N2CCOCC2)c1[N+](=O)[O-]	-4.4	4.2	-0.2	19.4*	11.0	-2.8	2.7
CCN(CC)C(=S)NC(=O)Cc1ccccc1	-3.0	-3.7	-0.3	-1.0	16.8	x	x
CCCNC(=O)C(=O)NCc1ccccn1	-18.2	-9.5	0.5	-0.9	17.7	x	x
Cc1cc(Nc2cc(F)ccc2C)n2nc(C)nc2n1	-44.4	0.4	-0.1	14.1*	29.1	-2.0	-7.8
COc1cc(C=O)ccc1OCC(=O)Nc1ccc2c(c1)OCO2	x	x	x	x	26.2	x	x
Cn1c(=O)oc2cc(S(=O)(=O)N3CCC(C(=O)NCCc4ccccc4)CC3)ccc21	9.6	-5.5	x	13.9*	-23.3	-1.5	-7.0
CCCNC(=O)Cn1nc([N+](=O)[O-])c([N+](=O)[O-])c1C	0.2	-12.2	-0.1	14.5*	20.8	-1.8	3.6
Cc1cccc(-n2c(=O)c(C#N)cc3c(=O)n4ccccc4nc32)c1	x	-12.2	-0.4	14.1*	22.9	16.6*	22.2*
CCCNC(=O)c1noc2c1CCc1cc(OC)ccc1-2	-35.2	-5.2	0.2	-1.7	13.2	x	x
Cc1cc(NC(=O)c2ccc(Cl)cc2)c(C)cc1O	-4.0	7.3	0.7	-0.6	22.7	x	x
CC1CN(C(=O)c2ccc(NS(=O)(=O)c3cccc(Cl)c3)cc2)CC(C)O1 (stereo not drawn)	x	x	x	x	9.3	x	x
CCOC(=O)/C=C1\CN(C(C)c2ccccc2)S(=O)(=O)c2ccccc21 (stereo not drawn)	x	x	x	x	8.2	x	x
COc1ccc(C(=O)Nc2cccc(C(C)=O)c2)cc1S(=O)(=O)N1CCOCC1	-15.6	-2.5	0.1	24.3*	11.0	-1.1	-11.9
CCc1ccc(C2NC(=O)c3ccccc3O2)cc1 (stereo not drawn)	x	x	x	x	1.7	x	x
COc1ccc(CCNC(=O)COC(=O)C23CC4CC(CC(C4)C2)C3)cc1	-2.8	-2.7	-0.1	11.1*	17.9	0.4	-4.9
CCc1nc2ccc(C(=O)N3CCN(c4ccccc4F)CC3)cc2nc1CC	x	x	x	x	19.0	x	x
